Source: PubChem BioAssay
Hits are enriched below; roughly 2.8% of the tested compounds scored in any of these assays.
MsrA inh – inhibitors of bovine MsrA; hit rate 0.75% among 360,000; AID 651718; purified bovine MsrA, absorbance read-out; inhibition, % at 15.5 µM; in the data active = inhibition above about 4.5%;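 also: 0% = vehicle wells with enzyme and 100% = reference inhibitor wells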
HGIII-sPLA2 inh – Blocks human group III sPLA2 activity | QFRET BODIPY PC-A2 liposome hydrolysis, fluorescence | inhibition, % at 12.2 µM | hit rate 0.56% among 370,000 | AID 743126;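 active = inhibition above mean plus 3 SD of compounds lying within the high and low control bounds, cut at about 19% in these data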;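 also: 0% = median of test compound wells and 100% = no enzyme DMSO wells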
Target sequence (Q9NZ20 whole entry, looked up): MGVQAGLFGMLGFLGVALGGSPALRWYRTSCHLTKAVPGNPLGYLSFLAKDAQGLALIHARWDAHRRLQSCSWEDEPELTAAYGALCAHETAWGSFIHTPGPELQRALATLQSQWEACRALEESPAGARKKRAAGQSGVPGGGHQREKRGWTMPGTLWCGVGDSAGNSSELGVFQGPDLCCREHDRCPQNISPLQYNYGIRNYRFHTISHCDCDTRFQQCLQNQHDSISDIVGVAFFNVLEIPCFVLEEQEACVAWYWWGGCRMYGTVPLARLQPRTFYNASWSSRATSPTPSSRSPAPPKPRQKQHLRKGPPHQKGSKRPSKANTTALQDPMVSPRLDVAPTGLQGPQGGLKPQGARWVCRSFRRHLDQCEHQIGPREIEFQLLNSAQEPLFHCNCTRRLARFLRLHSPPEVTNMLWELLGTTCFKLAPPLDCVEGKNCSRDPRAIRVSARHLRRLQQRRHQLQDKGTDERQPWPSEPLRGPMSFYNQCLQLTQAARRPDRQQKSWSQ
rCAG RNA binder – r(CAG) repeat RNA binding; TO-PRO-1 dye displacement fluorescence; inhibition, % at 3 µM; hit rate 1.3% among 370,000; AID 651821;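 active = inhibition above the plate cutoff, the mean of all test compounds on that plate plus 3 SD, cut at about 35% in these data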;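 also: 0% = DMSO alone and 100% = 100 µM mitoxantrone as full dye displacement; higher means more dye released from RNA so lower well fluorescence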
MsrA act – activators of bovine methionine sulfoxide reductase A. hit rate 0.3% among 360,000. AID 602163. activation, % at 10.6 µM. purified bovine MsrA, absorbance read-out; in the data active = activation above about 7.5%;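 also: 0% = vehicle and 100% = reference activator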
rCAG bind conf – r(CAG) RNA repeat binding, confirmation; shares compounds with rCAG RNA binder; TO-PRO-1 dye displacement fluorescence; hit rate 70% among 4,300; AID 652065; inhibition, % at 3 µM;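 active = inhibition above a per-plate cutoff, the mean inhibition of sample wells plus 3 SD, cut at about 35% in these data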;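 also: loss of TO-PRO-1 fluorescence as compound displaces dye from 1x1 AA loop RNA; 0% = DMSO only wells and 100% = 100 µM mitoxantrone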
DNA CAG counter – counter-screen for rCAG RNA binders: DNA CAG dye complex inhibitors; shares compounds with rCAG RNA binder; d(CAG) DNA oligo TO-PRO-1 dye displacement, fluorescence; inhibition, % at 3 µM; hit rate 94% among 4,300; AID 652068;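 active = inhibition above its plate's cutoff, the mean test-well inhibition plus 3 SD, cut at about 4.8% in these data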;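 also: 0% = DNA dye mix with DMSO and 100% = 100 µM mitoxantrone; hits displace the dye from DNA and so lower well fluorescence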
Active calls of the source: *; / = no result given.

SMILES	MsrA inh	HGIII-sPLA2 inh	rCAG RNA binder	MsrA act	rCAG bind conf	DNA CAG counter
C=CCNc1ccc2c(c1)OC[C@H](Cc1ccccc1)NS2(=O)=O	1	12	-1	/	/	/
COc1ccc(C(=O)Nc2cc([N+](=O)[O-])ccc2N2CCCC2)cc1	1	0	0	-1	/	/
CCCOc1cccc(-c2cc(C(=O)NNC(=S)NCC)c3ccccc3n2)c1	0	-16	58*	-1	56*	20*
CCOC(=O)c1c(NC(=O)c2ccccc2C(=O)O)sc2c1CCCC2	2	0	55*	-3	46*	16*
CC(C)(CNC(=O)CC1C(=O)NCCN1Cc1cccc(F)c1)N1CCOCC1 (configuration not stated)	0	2	0	0	/	/
COc1ccc(/C=N/n2c(-c3n[nH]c4c3CCC4)n[nH]c2=S)cc1OC	2	4	3	-2	/	/
COc1ccc(CC(N)c2csc(NC(=O)Nc3cccc(C(F)(F)F)c3)n2)cc1 (configuration not stated)	-2	18	47*	-1	26	7.1*
O=C(Nc1cccc(Cl)c1)Nc1nc(-c2ccccc2)cs1	2	2	50*	-4	21	20*
O=C(C1CCN(S(=O)(=O)c2ccc(Cl)s2)CC1)N1CCN(c2ccccc2)CC1	-1	-3	-3	-1	/	/
CCOC(=O)C1=C(O)/C(=C/c2ccc(OCC(=O)O)c(OC)c2)SC1=Nc1ccc(OC)cc1	3	-3	52*	-6	65*	20*
O=Cc1cn(-c2ccccc2)nc1-c1cccc([N+](=O)[O-])c1	4	5	10	-4	/	/
CCOC(=O)C1Nc2ccc(OC(F)(F)F)cc2C2C=CCC12 (configuration not stated)	1	-3	40*	-11	17	6.1*
Cc1cccc(C)c1NC(=O)c1nc(S(=O)(=O)Cc2ccccc2)ncc1Cl	1	0	-2	-4	/	/
CC1=CC(C)(C)N(C(=O)CSc2nncn2C)c2ccccc21	1	5	-4	-1	/	/
Cc1ccc(-n2c(O)c(/C=N/Nc3ccc(S(=O)(=O)N4CCOCC4)cc3[N+](=O)[O-])c3ccccc3c2=O)c(C)c1	4	3	66*	-7	88*	71*
CCN1CCSc2ccc(C(=O)NCc3ccc(OC(C)C)cc3)cc21	1	8	4	-1	/	/
O=S(=O)(/N=C(\c1ccccc1)N1CCOCC1)c1ccc(Cl)cc1	-1	3	-2	-5	/	/
COC(=O)c1sc(NC(=O)C2CCCCC2C(=O)O)c(C(=O)OC)c1C (configuration not stated)	1	-3	39*	-2	44*	9.0*
COc1ccc(N2C(=O)C3C(c4ccc(C(=O)O)cc4)NC(Cc4ccccc4)(C(=O)O)C3C2=O)c([N+](=O)[O-])c1 (configuration not stated)	2	-8	37*	0	18	6.6*
CCCCOc1ccccc1C1NC(=O)NC(C)=C1C(=O)OCCOCC (configuration not stated)	-1	-3	-7	2	/	/
CCOC(=O)c1ccccc1NC(=O)Cc1c(C(=O)O)n(C)c2ccccc12	-1	-14	37*	0	25	4
O=C(c1cc2ccccc2oc1=O)N(Cc1ccc(F)cc1)C1CCS(=O)(=O)C1 (configuration not stated)	1	15	1	-1	/	/
O=C(O)c1cccc(S(=O)(=O)N(Cc2ccccc2)c2ccc(Cl)cc2)c1	-2	-19	38*	-1	41*	12*
CCCCOc1ccc(/C=C(\C(=O)O)c2ccc(S(=O)(=O)N3CCCC3)s2)cc1	1	-51	67*	-2	66*	28*
COc1ccc(-c2nn(-c3ccccc3)cc2/C=N/NC(=O)c2cccc(S(=O)(=O)Nc3ccccc3Cl)c2)cc1	5	-37	59*	-6	55*	29*
SMILES	MsrA inh	HGIII-sPLA2 inh	rCAG RNA binder	MsrA act	rCAG bind conf	DNA CAG counter
Cc1c(C#N)c(N)nc(Cl)c1C#N	0	-1	-1	-10	/	/
O=[N+]([O-])c1cc(S(=O)(=O)O)cc([N+](=O)[O-])c1NN(c1ccccc1)c1ccccc1	-1	-20	48*	0	36*	11*
C(=C\c1ccccc1)/CN1CCN(C(c2ccccc2)c2ccccc2)CC1	-1	-10	2	0	/	/
COc1cc(/C=C(\C(=O)O)c2ccc(S(=O)(=O)N3CCCC3)s2)ccc1OCCC(C)C	3	-48	72*	-4	57*	20*
CCOC(=O)/C=C/C(=O)Nc1ccc(S(=O)(=O)Nc2cc(C)on2)cc1	1	-3	7	-5	/	/
CC[C@@H]1[C@H]2CCCC(=O)N3CC[C@@H](C[C@@H]1Nc1ccccc1)[C@@H]23	1	5	-4	-2	/	/
Cc1cc(=O)oc2c3c(cc(OCC(=O)NC(Cc4ccc(Cl)cc4)C(=O)O)c12)OC(C)(C)CC3 (configuration not stated)	1	-18	46*	-2	53*	17*
COc1ccc(OC)c(S(=O)(=O)N(CCc2ccc(OC)c(OC)c2)Cc2cccs2)c1	/	-4	4	/	/	/
Cc1cc(-c2csc(NC(=O)c3cc4ccccc4o3)n2)c(C)n1C	2	-2	44*	-5	52*	25*
O=C(Cn1ccsc1=NC(=O)C(F)(F)F)c1ccccc1	-1	-24	4	-1	/	/
CCOC(=O)C1=C(O)/C(=C/c2cn(CC(=O)N3CCCC3)c3ccccc23)SC1=Nc1ccccc1	/	/	/	-4	/	/
Cc1ccc(C(=O)Nc2nc(=O)n(C(=O)CC(C)C)s2)cc1	0	-9	20	-2	/	/
COC(=O)c1cc(S(=O)(=O)Nc2cccc(-c3cnco3)c2)oc1C	/	/	/	2	/	/
CC(=O)c1c(C)[nH]c(C(=O)Nc2ccc(C)c(S(=O)(=O)Nc3ccc(C)cc3C)c2)c1C	2	-47	13	2	/	/
O=C(O)CCC(=O)N1N=C(c2ccc(Br)cc2)CC1c1ccc(Br)cc1 (configuration not stated)	-1	-8	38*	-2	51*	14*
O=C(O)CCn1cc(/C=C2\NC(=S)N(c3ccccc3)C2=O)c(-c2ccc(Br)cc2)n1	1	-3	41*	-8	39*	9.4*
O=C(C[n+]1ccncc1)c1ccccc1	0	-3	10	0	/	/
Cc1ccc(S(=O)(=O)Oc2cccc(/C=N/Nc3ccc(C(=O)O)cc3)c2)cc1	3	-47	74*	-4	58*	17*
Cc1ccc(S(=O)(=O)N2[C@@H](c3ccc(Cl)cc3)C(C(=O)O)=CC[C@H]2c2ccc3c(c2)OCO3)cc1	0	-17	54*	3	60*	23*
CC(=O)Nc1ccc2nc(-c3ccco3)[nH]c2c1	1	1	-1	-1	/	/
Cc1cccc(/C=N/n2c(-c3cc(-c4ccccc4)n[nH]3)n[nH]c2=S)c1	0	9	23	-1	/	/
O=[N+]([O-])c1ccc(-c2nc3ccc([N+](=O)[O-])cc3[nH]2)cc1	1	-6	5	-8	/	/
